PLK1 PBD inh: PLK1 (human) polo-box domain binding inhibition. Plk1 PBD binding of FITC phosphopeptide, fluorescence polarization. AID 720504. P53350. actives 2.8% (n = 360,000). Potency, µM, usual class: inhibitors; also: series mostly up to about 57 µM; nearly all actives have a fitted effect of over 65% in size
Target sequence (P53350 whole entry, looked up, the tested form may be a part): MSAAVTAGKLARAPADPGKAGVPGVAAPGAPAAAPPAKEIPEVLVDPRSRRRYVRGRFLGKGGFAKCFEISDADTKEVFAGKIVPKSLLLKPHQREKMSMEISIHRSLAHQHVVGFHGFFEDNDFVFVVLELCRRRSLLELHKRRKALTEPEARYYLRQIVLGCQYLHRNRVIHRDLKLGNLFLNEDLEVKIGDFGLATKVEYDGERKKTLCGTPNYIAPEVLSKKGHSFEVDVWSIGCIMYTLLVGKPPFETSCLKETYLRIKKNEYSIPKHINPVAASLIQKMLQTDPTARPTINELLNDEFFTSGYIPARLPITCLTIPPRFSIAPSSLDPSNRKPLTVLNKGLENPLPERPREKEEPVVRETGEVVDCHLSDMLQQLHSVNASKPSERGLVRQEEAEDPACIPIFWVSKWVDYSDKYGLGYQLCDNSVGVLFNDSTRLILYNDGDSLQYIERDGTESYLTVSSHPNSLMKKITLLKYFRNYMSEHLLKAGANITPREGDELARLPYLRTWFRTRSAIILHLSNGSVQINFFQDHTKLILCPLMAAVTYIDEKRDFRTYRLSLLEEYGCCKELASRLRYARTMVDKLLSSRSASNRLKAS
PI5P4K alpha inh: blocks human PI5P4K alpha kinase activity | P48426 | AID 652105 | PI5P4Kalpha enzyme, ADP-Glo luminescence, 60 min; stronger effect = lower value | actives 1.2% (n = 330,000) | max response, %; active = max response of -50% or lower; inconclusive = between -30% and -50%; inactive = -30% or higher; also: value at the top dose of about 77 µM
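ADP-Glo luminescence end-point after a 60 min room-temperature kinase reaction. PI5P4Kalpha and substrate in HEPES pH 7.4 buffer with EGTA, 0.1% CHAPS and 5% DMSO; ATP at 5 microM final.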
BAZ2B inh: BAZ2B (human) inhibition; AlphaScreen BAZ2B-H3K14Ac peptide displacement; Q9UIF8; actives 4.4% (n = 360,000); Potency, µM (highest dose often 114 µM), most hits filed as inhibitors; also: nearly all actives have a fitted effect of over 60% in size
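AlphaScreen luminescence quantifies BAZ2B engagement of H3K14Ac peptide; the protein and biotinylated peptide are both at 50 nM final, buffer PBS pH 7.4 with 0.01% Tween-20, all steps at room temperature.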
JMJD2A Tudor: JMJD2A Tudor domain (human) inhibition. O75164. AlphaScreen JMJD2A-Tudor / H3K4me3 peptide binding. Potency, µM (doses to about 114 µM), actives largely listed as inhibitors. actives 4.4% (n = 390,000). AID 504339; also: nearly all actives have a fitted effect of over 50% in size
G9a inh: G9a (human) methyltransferase inhibition | Q96KQ7 | G9a H3K9 monomethylation, AlphaScreen, 2 h | Potency, µM (series often up to 102 µM), actives largely listed as inhibitors | actives 8.8% (n = 350,000); also: nearly all actives have a fitted effect of over 75% in size
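Compounds were preincubated with 20 nM G9a for 15 min, after which biotinylated H3K9 peptide (500 nM) and SAM (20 uM) started a 2 h room-temperature reaction. Monomethylated product was quantified by antibody-based AlphaScreen chemiluminescence.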
HP1b chromo inh: HP1-beta chromodomain-methylated histone interaction inhibition; P83916; AlphaScreen HP1-beta / biotin-H3K9me3 peptide binding; actives 0.56% (n = 390,000); Potency, µM (doses to about 114 µM), hits mostly inhibitors; also: nearly all actives have a fitted effect of over 70% in size
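AlphaScreen: HP1-beta (50 nM) preformed 30 min with biotin-H3(1-18)K9me3 peptide (50 nM) in PBS pH 7.4, 0.01% Tween-20. Compound added for 30 min at RT, then streptavidin donor/nickel chelate acceptor beads (10 ug/mL) for 30 min.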
A number is an active result; – = inactive; ? = inconclusive; · = no result shown; [ ] = dose if it differs, or a comment. Rows were chosen to be rich in hits. Some 12% of all compounds tested hit in one or more screens of this group. Unless noted, calls follow the shape of the dose curve; as a rule, active = well fitted curve in the direction sought with a large enough effect; inconclusive = small, poorly fitted or top-dose-only effect, or another doubt; inactive = no such curve, though single readings can be large; an effect the other way counts as inactive or inconclusive.

SMILES	PLK1 PBD inh	PI5P4K alpha inh	BAZ2B inh	JMJD2A Tudor	G9a inh	HP1b chromo inh
COc1ccc(S(=O)(=O)N/N=C(/C)c2ccc(Cl)cc2)cc1	–	·	–	–	–	–
CCC(CC)c1nnc(NC(=O)C2CC(=O)N(C3CCCC3)C2)s1 (stereo not drawn)	?	–	–	–	11µM	–
COc1ccc(-c2noc(CSc3ccccc3)n2)cc1OC	–	–	–	–	–	–
O=C(CSc1nnc(-c2ccco2)n1Cc1ccccc1)OC1CCCCC1	–	–	?	–	50µM	–
COc1cccc(CNC(=O)CN(C)S(=O)(=O)c2cnc[nH]2)c1	–	–	–	–	–	–
CN1CCN(C(=S)NC(=O)c2ccccc2Br)CC1	–	–	–	–	–	–
O=C(CCSc1ccccc1)Nc1nnc(-c2cccs2)o1	–	–	–	–	–	–
NS(=O)(=O)c1ccc(NC(=O)CSc2ncnc3ccccc23)cc1	?	–	79µM	–	–	–
CC1(C)Cc2c(sc(NC(=O)C(=O)N3CCCC3)c2C(N)=O)CO1	24µM	–	–	–	50µM	–
CC1(C)CN=c2s/c(=C\c3ccc(Cl)cc3)c(=O)n2C1	4.74µM	–	?	–	70.8µM	–
Cc1c2ccccc2nc2c(F)c(NCCO)c(F)c(F)c12	6.7µM	?	–	–	?	–
c1ccc(-c2ccc(SCc3cccnc3)nn2)nc1	–	–	3.2µM	?	–	–
Cc1cc([N+](=O)[O-])ccc1P(=O)(O)c1ccc([N+](=O)[O-])cc1C	–	–	·	–	·	–
Cc1ccc(-c2cc(C(=O)N3CCCC(C(F)(F)F)C3)c3ccccc3n2)o1 (stereo not drawn)	–	–	–	–	–[2.33 µM]	–
CC(=O)c1cccc(Nc2ccc3cc(S(=O)(=O)N4CCCC4)ccc3n2)c1	·	·	–	–	?	–
COc1ccc(C(=S)N2CCCCC2)cc1Br	–	–	–	?	–	–
Nc1cccnc1Sc1ccc([N+](=O)[O-])cn1	?	–	–	1.6µM	1µM	–
COc1ccc(NC(=O)CSc2nc(C)cs2)c([N+](=O)[O-])c1	–	–	·	?	·	–
C=CCc1cc(Cl)ccc1OCCNCCCOC	–	–	–	2.51µM	20µM	?
Cc1nn2c(=O)cc(CN(C)c3ccccc3)nc2s1	·	·	–	–	–	–
COc1ccc(-c2csc(N(CC(C)C)C(=O)c3ccco3)n2)cc1	–	–	?	–	–[0.501 µM]	–
Cc1cc(-c2ccccc2N)n[nH]1	–	–	?	–	50µM	–
CCCCNc1c(-c2ccc(OC)c(Sc3ccc(OC)cc3)c2)nc2ccccn12	–	–	40µM	45µM	–[12.7 µM]	–
CC1=C(C(=O)O)N2C(=O)C(NC(=O)c3c(F)cccc3F)C2SC1 (stereo not drawn)	–	–	?	–	44.7µM	–
COc1ccc(OC)c(NC(=O)c2c(NCc3cccs3)sc3c2CCCC3)c1	·	·	35µM	40µM	?	–
SMILES	PLK1 PBD inh	PI5P4K alpha inh	BAZ2B inh	JMJD2A Tudor	G9a inh	HP1b chromo inh
CN(C)C(=O)COc1ccc(S(=O)(=O)c2ccc(OCC(=O)N(C)C)cc2)cc1	–	–	–	–	50µM	–
COc1cc([N+](=O)[O-])cc(/C=N/NC(=O)c2cncc(Br)c2)c1O	–	–	10µM	20µM	·	–
CC(=O)C(=Cc1cccc(C#N)c1)C(=O)c1ccccc1	?	–	·	·	·	·
COc1ccc(/C=C2\COc3ccccc3C2=O)c(OC)c1	–	–	–	–	–	–
CCOC(=O)c1c(NC(=O)CCC(=O)N(CC)CC)sc2c1CC(C)(C)OC2	–	–	–	–[11.4 µM]	–	–
Cc1cc(C(=O)N(C)CC(=O)Nc2ccc(Cl)c(C(F)(F)F)c2)no1	–	–	–	–	–[0.501 µM]	–
Cc1c(C#N)c2n(c1C)CCCC(=O)N2	–	–	·	·	·	·
CC1=CC(=O)NS(=O)(=O)O1	·	·	·	·	–[12.7 µM]	·
CN(CC(=O)Nc1cccc(F)c1)C(=O)c1ccc2c(c1)CC(c1ccccc1)OC2=O (stereo not drawn)	–	–	?	?	14µM	–
CCN(CC)c1nc2c(S(=O)(=O)c3ccc(C)cc3)nnn2c2ccsc12	·	·	–	–	–	–
COc1ccccc1CCNC(=O)C1CCC(=O)N(Cc2cccc(F)c2)C1 (stereo not drawn)	30µM	–	–	?	–[12.7 µM]	–
Cc1[nH]n(-c2ccccc2)c(=O)c1N=Nc1ccccc1C(=O)O	–	–	?	?	?	–
COc1cc2c(cc1OC)C(COc1ccccc1OC)N(C(=O)CC(C)C)CC2 (stereo not drawn)	·	·	–	–	–	–
Cc1ccc2nc(Cl)c3cc(C(=O)NCCCN4CCCC4)sc3c2c1	–	–	–	–	50µM	–
Cc1ccc2c(=O)cc(C(=O)Nc3cccc(C(F)(F)F)c3)oc2c1C	·	·	–	–	–	–
S=C1NCCc2ccc(Cl)cc2C1c1ccccc1Cl (stereo not drawn)	–	–	45µM	?	?	–
Clc1ccccc1OCc1nc(-c2ccncc2)no1	6.7µM	–	–	–[11.4 µM]	–	–
CC1CCCC(C)N1CC(O)COCc1ccccc1F (stereo not drawn)	–	–	?	50µM	–[2.33 µM]	?
COc1ccc(S(=O)(=O)N2CCN(Cc3c[nH]c4ccccc34)CC2)cc1	–	–	–	–	–	–
CCC(C)NC(=O)COC(=O)Cc1sc(N)nc1-c1ccc(C)cc1 (stereo not drawn)	–	?	–	–	–	–
O=C(O)c1ccc[n+]([O-])c1	·	·	·	·	–[12.7 µM]	·
Cc1ccc(N2C(=O)C(Cl)=C(N3CCOCC3)C2=O)cc1Cl	–	–	–	?	–	–
Cc1cccc(N2CCN(C(=O)c3ccc4c(c3)c(C)c(C)n4C)CC2C)c1 (stereo not drawn)	–	–	22µM	28µM	45µM	40µM
CC(C)c1nn2c(=O)cc(COC(=O)c3ccccc3NC(=O)COc3ccccc3)nc2s1	·	·	–	–	–	–
Cc1cc(C)c(COc2ccc(/C=N/n3c(C)n[nH]c3=S)cc2)c(C)c1	?	–	?	79µM	?	?
NC(=S)N/N=C/c1ccc(-c2ccccc2)o1	–	–	?	–	6.31µM	–
Cc1cccc(S(=O)(=O)c2cn(C)c3cc(N4CCCCCC4)c(F)cc3c2=O)c1	·	·	–	–	–	–

High-throughput results as filed in PubChem.
